Where “and” joins values, the source holds several entries; their conditions need not be identical. Equal entries are not always repeated. Inconclusive results are not listed. Entries that show only a call come without a potency. Calls of active or inactive are those of the source. Unless noted, the call rests on the fitted dose curve; in most records, active means well fitted curve in the direction sought with a large enough effect; inconclusive means small, poorly fitted or top-dose-only effect, or another doubt; inactive means no such curve, though single readings can be large; an effect the other way counts as inactive or inconclusive.
What was measured:
[1] = qHTS assay for small molecule agonists of retinoid X receptor alpha signaling (AID 588544; calls by dose curve); settings: HEK293T RXRa-UAS-bla, beta-lactamase reporter, 18 h; 530 nm emission
[2] = target: Retinoic acid receptor RXR-alpha (Homo sapiens) (UniProt P19793); experiment: as above
[3] = target: Thyroid hormone receptor beta (Homo sapiens) (UniProt P10828); experiment: qHTS assay for small molecule agonists of thyroid hormone receptor beta signaling (AID 588545; calls by dose curve)
Outline: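 Beta-lactamase reporter activity under TR response element control is measured in HEK 293 cells after 18 hrs compound exposure. Signal is ratiometric CCF4 fluorescence, 460/530 nm.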

[4] = qHTS assay for small molecule antagonists of retinoid X receptor alpha signaling (AID 588546; active means well fitted inhibition curve with a large enough effect in the signal ratio, with a control signal flat, not every such curve was filed as active; the % refers to the signal ratio;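 further: cells stimulated with 9-cis-retinoic acid as agonist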); settings: HEK293T RXRa-UAS-bla, beta-lactamase ratio, antagonist mode; measured here: W530 green channel, cytotoxicity proxy
Outline: (§1)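 Beta-lactamase reporter inhibition, read as CCF4 fluorescence ratio (ex 405, em 460/530 nm) after 2 h at RT. HEK293T UAS-bla cells, 2500/well, were stimulated with 9-cis-RA at 500 or 100 nM final alongside test compound for 18 h at 37 C.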

[5] = target: Retinoic acid receptor RXR-alpha (Homo sapiens) (UniProt P19793); experiment: as above; settings: HEK293T RXRa-UAS-bla, beta-lactamase ratio, antagonist mode
Outline: as §1

[6] = target: Thyroid hormone receptor beta (Homo sapiens) (UniProt P10828); experiment: qHTS assay for small molecule antagonists of thyroid hormone receptor beta signaling (AID 588547; active means well fitted inhibition curve with a large enough effect in the signal ratio, with a control signal flat, not every such curve was filed as active; the % refers to the signal ratio;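 further: cells stimulated with 0.4 nM T3 agonist during compound exposure; series mostly up to about 77 µM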); settings: TR-UAS-bla HEK293, beta-lactamase ratio, antagonist mode, 18 h
Outline: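 TR-UAS-bla GripTite HEK293 cells in 2% charcoal/dextran FBS medium; compounds 0.59 nM to 92 uM with T3 at 0.4nM final, 18 h at 37 C. Beta-lactamase read by CCF4 fluorescence (460/530 nm); Hill fits gave IC50 and efficacy.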

[7] = qHTS assay for small molecule agonists of the antioxidant response element (ARE) signaling pathway (AID 651741; active means well fitted activation curve with a large enough effect in the signal ratio; the % refers to the signal ratio)
Outline: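 CellSensor ARE-bla HepG2 cells (2,000/well) carrying ARE-driven beta-lactamase, exposed 16 h at 37 C. LiveBLAzer B/G FRET substrate added for 2 h at room temperature; fluorescence intensity read.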

[8] = qHTS assay for small molecule activators of the p53 signaling pathway (AID 651743; active means well fitted activation curve with a large enough effect in the signal ratio, not every such curve was filed as active; the % refers to the signal ratio; further: series mostly up to about 92 µM); settings: HCT-116 p53RE-bla, beta-lactamase FRET ratio, 16 h; activation: stronger effect = higher value
Outline: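 p53RE-bla HCT-116 cells carrying a beta-lactamase reporter under p53 response elements were exposed to compounds for 16 hours at 37 C. Reporter activity read as fluorescence after 2 hours at room temperature with LiveBLAzer B/G FRET substrate.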

[9] = qHTS assay for small molecule activators of the nuclear factor-kappa B (NF-kB) signaling pathway (AID 651749; active means well fitted activation curve with a large enough effect in the signal ratio; the % refers to the signal ratio; further: series mostly up to about 77 µM); settings: NF-kB-bla ME-180 cells, beta-lactamase FRET ratio, 16 h; activation: stronger effect = higher value
Outline: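 NF-kB-bla ME-180 cells carrying a beta-lactamase reporter under an NF-kB response element, 2,000 cells/well, exposed to compound for 16 hr at 37C; FRET-based beta-lactamase fluorescence read-out of pathway activation.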

[10] = qHTS assay for small molecule disruptors of the mitochondrial membrane potential - 5 hr assay (AID 651755; calls by dose curve; further: nearly all actives have a fitted effect of over 40% in size)
Outline: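 HepG2 cells (2,000/well), attached overnight, exposed to compound 5 hr at 37C, then Mito-MPS dye 30 min. Fluorescence read for monomers (490/535 nm) and aggregates (540/590 nm).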

[11] = target: Tumor necrosis factor (Homo sapiens) (UniProt P01375); experiment: qHTS assay to identify small molecules that stimulate Tumor Necrosis Factor-alpha (TNF-alpha) secretion (AID 651757; active means well fitted curve in the direction sought with a large enough effect in the signal ratio; the % refers to the signal ratio)
Outline: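 THP-1 cells (3000/well) exposed to compounds 17 hrs at 37 C. Secreted TNF-alpha detected by HTRF with cryptate- and XL665-labeled anti-TNF-alpha antibodies after 3 hr at room temperature.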

[12] = qHTS assay to identify small molecules that stimulate interleukin-8 (IL-8) secretion (AID 651758; active means well fitted activation curve with a large enough effect in the signal ratio; the % refers to the signal ratio)
Outline: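 THP-1 cells (2000/well) exposed to compound 16 h at 37 C; secreted IL-8 then detected by HTRF with cryptate- and XL665-labelled anti-IL-8 antibody pair after 1-3 h at room temperature.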

[13] = qHTS assay for environmental chemicals that activate the Aryl hydrocarbon Receptor (AhR) signaling pathway (AID 651777); settings: 1A2-DRE human hepatoma cells, luciferase, 24 h; activation: stronger effect = higher value; further: nearly all actives have a fitted effect of over 15% in size
Outline: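 Stable CYP1A2 promoter/DRE-luciferase human hepatoma line treated 24 hr; One-Glo luminescence, 30 min RT.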

[14] = target: Peroxisome proliferator-activated receptor alpha (Homo sapiens) (UniProt Q07869); experiment: qHTS assay for small molecule agonists of the peroxisome proliferator-activated receptor alpha (PPARalpha) signaling pathway (AID 651778); settings: PathHunter PPARalpha complementation, chemiluminescence, 6 h; stronger effect = higher value
Outline: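 Enzyme-fragment complementation assay in which ligand-bound PPARalpha translocates and forms an active enzyme that generates chemiluminescence. Cells were plated overnight, exposed to compound for 6 hr at 37 C, and then given detection reagent for 60 min at room temperature.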

[15] = qHTS assay for small molecule agonists of the antioxidant response element (ARE) signaling pathway measured by Nrf2-dependant transcriptional activity (AID 720636; active means well fitted curve in the direction sought with a large enough effect in the repeat runs; an effect the other way counts as inactive or inconclusive;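 further: HepG2 cells with an ARE-driven luciferase reporter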)
Outline: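 Reporter gene assay, HepG2 ARE-luc: 16 hr compound, 37 C, 5% CO2; read-out luciferase luminescence.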

[16] = qHTS assay for small molecule antagonists of the retinoid-related orphan receptor gamma (ROR-gamma) signaling pathway - cell viability counter screen (AID 720652; active means well fitted curve in the direction sought with a large enough effect in the repeat runs; an effect the other way counts as inactive or inconclusive;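 further: CHO reporter cells with doxycycline-induced ROR-gamma expression; series mostly up to about 92 µM; compound exposure lasted 16 hr before ATP read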)
Outline: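 CHO cells carrying TET-inducible ROR and RORE-luciferase reporter, plated 5 hr, then dosed with compound plus doxycycline. After 16 hr at 37 C, viability read as intracellular ATP by CellTiter-Glo luminescence.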

[17] = qHTS assay for small molecule agonists of the antioxidant response element (ARE) signaling pathway measured by Nrf2-dependant transcriptional activity - cell viability counter screen (AID 720653; active means well fitted curve in the direction sought with a large enough effect in the repeat runs; an effect the other way counts as inactive or inconclusive); settings: ARE-bla HepG2 viability, CellTiter-Glo ATP luminescence, 16 h; stronger effect = lower value
Outline: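 ARE-bla HepG2 cells treated with compounds for 16 h at 37C; this counter screen measures viability as intracellular ATP by CellTiter-Glo luminescence after 30 min at room temperature.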

[18] = qHTS assay for cell viability of HEK293 cells (AID 743288); settings: ATP luminescence (CellTiter-Glo), 18 h; max response: stronger effect = lower value; further: nearly all actives have a fitted effect of over 50% in size
Outline: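 HEK293 parental, 2,000 cells/well; ≥5 h pre-incubation 37 C; pintool compound addition; 18 h, 37 C; CellTiter-Glo 30 min RT; luminescence read.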

[19] = qHTS assay for cell viability of the p53RE-bla HCT-116 cell line (AID 743292); further: nearly all actives have a fitted effect of over 55% in size
Outline: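 Readout: CellTiter-Glo luminescence after 30 min RT. Treatment: compounds in DMSO, 16 h, 37 C. Cells: CellSensor p53RE-bla HCT-116, 4,000/well, preincubated 5 h.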

[20] = target: Rap guanine nucleotide exchange factor 3 (Homo sapiens) (UniProt O95398); experiment: Confirmatory qHTS for antagonist of cAMP-regulated guanine nucleotide exchange factor 3 (EPAC1) (AID 1645880); further: nearly all actives have a fitted effect of over 55% in size
Outline: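 Nucleotide exchange uses 100 nM EPAC1, 250 nM RAP1B-BODIPY-GDP and 50 uM GDP, with compounds in a concentration-titration series. After 5 min at room temperature, fluorescence (480 nm ex/540 nm em) is read every 5 min for 30 min. Data are normalized to control ATA and DMSO.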

[21] = target: Rap guanine nucleotide exchange factor 3 (Homo sapiens) (UniProt O95398); experiment: Confirmatory qHTS for agonist of cAMP-regulated guanine nucleotide exchange factor 3 (EPAC1) (AID 1645881);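 further: EPAC1 catalysed release of BODIPY-GDP from Rap1B seen as fluorescence loss; nearly all actives have a fitted effect of over 75% in size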
[22] = target: Rap guanine nucleotide exchange factor 4 (Homo sapiens) (UniProt Q8WZA2); experiment: Confirmatory qHTS for agonist of cAMP-regulated guanine nucleotide exchange factor 4 (EPAC2) (AID 1645884);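 further: nucleotide exchange releases bodipy-GDP from Rap1 and this lowers its fluorescence; nearly all actives have a fitted effect of over 65% in size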
[23] = target: Nuclear receptor subfamily 1 group I member 2 (Rattus norvegicus) (UniProt Q9R1A7); experiment: qHTS assay for small molecule activators of the rat pregnane X receptor (rPXR) signaling pathway (AID 651751; call rule not given here); settings: rPXR reporter cells, luciferase (One-Glo), 24 h
[24] = qHTS assay for small molecule activators of the human pregnane X receptor (PXR) signaling pathway (AID 720659; call rule not given here)

Retinoic acid receptor RXR-alpha (Homo sapiens), sequence (P19793 whole entry, looked up): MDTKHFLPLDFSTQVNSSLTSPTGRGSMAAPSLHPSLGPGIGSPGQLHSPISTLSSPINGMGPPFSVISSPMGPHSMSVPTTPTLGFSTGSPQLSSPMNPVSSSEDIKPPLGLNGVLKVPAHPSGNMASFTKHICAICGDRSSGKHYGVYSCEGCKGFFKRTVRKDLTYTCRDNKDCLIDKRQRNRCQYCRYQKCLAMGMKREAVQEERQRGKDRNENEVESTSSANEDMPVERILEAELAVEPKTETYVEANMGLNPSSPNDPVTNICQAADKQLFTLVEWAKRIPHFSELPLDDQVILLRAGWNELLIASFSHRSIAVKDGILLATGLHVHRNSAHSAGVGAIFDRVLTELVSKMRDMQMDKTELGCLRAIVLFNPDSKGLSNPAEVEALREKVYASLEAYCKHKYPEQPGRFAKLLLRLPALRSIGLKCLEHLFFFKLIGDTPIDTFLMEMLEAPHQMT
Thyroid hormone receptor beta (Homo sapiens), sequence (P10828 whole entry, looked up): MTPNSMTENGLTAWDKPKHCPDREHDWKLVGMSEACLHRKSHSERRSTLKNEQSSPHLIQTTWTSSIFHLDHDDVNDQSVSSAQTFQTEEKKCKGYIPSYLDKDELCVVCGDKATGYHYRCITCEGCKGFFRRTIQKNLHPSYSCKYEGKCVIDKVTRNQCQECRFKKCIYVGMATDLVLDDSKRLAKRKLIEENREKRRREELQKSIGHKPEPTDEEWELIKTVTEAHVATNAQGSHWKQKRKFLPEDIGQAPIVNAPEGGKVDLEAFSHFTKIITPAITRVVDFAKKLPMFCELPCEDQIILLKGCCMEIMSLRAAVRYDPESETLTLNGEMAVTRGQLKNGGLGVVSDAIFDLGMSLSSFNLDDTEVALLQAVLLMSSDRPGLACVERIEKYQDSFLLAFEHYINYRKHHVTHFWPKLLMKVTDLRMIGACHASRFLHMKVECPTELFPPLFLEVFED
Peroxisome proliferator-activated receptor alpha (Homo sapiens), sequence (Q07869 whole entry, looked up, the tested form may be a part): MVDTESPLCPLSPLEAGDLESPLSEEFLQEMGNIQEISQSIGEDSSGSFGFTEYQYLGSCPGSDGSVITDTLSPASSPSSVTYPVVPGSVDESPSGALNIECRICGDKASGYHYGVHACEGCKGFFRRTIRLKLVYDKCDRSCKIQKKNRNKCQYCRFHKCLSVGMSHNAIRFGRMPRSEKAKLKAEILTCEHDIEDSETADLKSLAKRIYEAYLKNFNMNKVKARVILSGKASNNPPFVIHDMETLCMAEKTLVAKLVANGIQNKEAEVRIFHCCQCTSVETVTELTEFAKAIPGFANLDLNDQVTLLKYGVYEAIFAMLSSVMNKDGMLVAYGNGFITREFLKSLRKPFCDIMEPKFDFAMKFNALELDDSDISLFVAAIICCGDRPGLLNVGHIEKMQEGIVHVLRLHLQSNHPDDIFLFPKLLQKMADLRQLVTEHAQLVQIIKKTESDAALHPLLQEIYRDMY
Rap guanine nucleotide exchange factor 3 (Homo sapiens), sequence (O95398 whole entry, looked up): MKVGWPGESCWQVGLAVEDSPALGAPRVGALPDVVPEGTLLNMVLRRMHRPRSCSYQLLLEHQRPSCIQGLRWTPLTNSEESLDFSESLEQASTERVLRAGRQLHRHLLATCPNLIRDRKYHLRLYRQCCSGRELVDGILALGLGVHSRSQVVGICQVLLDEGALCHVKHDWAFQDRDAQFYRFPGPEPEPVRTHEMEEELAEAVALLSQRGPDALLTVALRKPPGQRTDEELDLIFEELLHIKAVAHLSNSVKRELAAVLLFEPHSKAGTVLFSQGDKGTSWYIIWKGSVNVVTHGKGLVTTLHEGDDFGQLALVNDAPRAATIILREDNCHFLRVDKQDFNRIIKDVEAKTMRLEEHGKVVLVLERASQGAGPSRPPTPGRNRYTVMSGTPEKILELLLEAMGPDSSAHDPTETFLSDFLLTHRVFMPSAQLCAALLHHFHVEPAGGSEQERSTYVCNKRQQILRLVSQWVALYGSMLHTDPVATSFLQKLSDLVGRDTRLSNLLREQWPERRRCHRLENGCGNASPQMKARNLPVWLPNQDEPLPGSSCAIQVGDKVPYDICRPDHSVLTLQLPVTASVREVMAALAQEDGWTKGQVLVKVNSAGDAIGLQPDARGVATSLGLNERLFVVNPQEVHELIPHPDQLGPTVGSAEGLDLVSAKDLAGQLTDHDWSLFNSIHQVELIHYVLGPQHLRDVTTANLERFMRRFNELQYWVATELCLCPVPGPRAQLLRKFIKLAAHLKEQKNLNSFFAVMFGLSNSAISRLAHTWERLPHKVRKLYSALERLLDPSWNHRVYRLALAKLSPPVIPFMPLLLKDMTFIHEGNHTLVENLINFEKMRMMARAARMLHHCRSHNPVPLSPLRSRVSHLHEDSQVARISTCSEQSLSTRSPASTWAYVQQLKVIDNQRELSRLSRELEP
Nuclear receptor subfamily 1 group I member 2 (Rattus norvegicus), sequence (Q9R1A7 whole entry, looked up): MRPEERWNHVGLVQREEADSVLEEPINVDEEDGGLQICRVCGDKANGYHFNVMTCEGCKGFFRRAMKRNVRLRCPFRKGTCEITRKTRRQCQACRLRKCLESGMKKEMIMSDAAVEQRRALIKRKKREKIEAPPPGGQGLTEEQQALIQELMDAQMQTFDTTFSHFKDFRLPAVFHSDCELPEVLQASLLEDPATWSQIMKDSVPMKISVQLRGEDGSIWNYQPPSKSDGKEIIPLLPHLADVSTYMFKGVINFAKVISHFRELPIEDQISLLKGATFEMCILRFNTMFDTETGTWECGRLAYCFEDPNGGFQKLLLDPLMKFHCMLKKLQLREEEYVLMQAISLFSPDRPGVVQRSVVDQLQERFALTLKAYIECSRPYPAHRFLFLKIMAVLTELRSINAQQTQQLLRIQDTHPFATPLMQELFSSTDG
Tumor necrosis factor (Homo sapiens), sequence (P01375 whole entry, looked up): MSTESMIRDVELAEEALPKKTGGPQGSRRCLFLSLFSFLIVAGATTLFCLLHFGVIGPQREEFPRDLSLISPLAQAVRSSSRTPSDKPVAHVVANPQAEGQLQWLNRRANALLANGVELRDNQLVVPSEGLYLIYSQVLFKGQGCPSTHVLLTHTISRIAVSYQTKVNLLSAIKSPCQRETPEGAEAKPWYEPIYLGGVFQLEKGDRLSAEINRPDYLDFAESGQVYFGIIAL
Rap guanine nucleotide exchange factor 4 (Homo sapiens), sequence (Q8WZA2 whole entry, looked up): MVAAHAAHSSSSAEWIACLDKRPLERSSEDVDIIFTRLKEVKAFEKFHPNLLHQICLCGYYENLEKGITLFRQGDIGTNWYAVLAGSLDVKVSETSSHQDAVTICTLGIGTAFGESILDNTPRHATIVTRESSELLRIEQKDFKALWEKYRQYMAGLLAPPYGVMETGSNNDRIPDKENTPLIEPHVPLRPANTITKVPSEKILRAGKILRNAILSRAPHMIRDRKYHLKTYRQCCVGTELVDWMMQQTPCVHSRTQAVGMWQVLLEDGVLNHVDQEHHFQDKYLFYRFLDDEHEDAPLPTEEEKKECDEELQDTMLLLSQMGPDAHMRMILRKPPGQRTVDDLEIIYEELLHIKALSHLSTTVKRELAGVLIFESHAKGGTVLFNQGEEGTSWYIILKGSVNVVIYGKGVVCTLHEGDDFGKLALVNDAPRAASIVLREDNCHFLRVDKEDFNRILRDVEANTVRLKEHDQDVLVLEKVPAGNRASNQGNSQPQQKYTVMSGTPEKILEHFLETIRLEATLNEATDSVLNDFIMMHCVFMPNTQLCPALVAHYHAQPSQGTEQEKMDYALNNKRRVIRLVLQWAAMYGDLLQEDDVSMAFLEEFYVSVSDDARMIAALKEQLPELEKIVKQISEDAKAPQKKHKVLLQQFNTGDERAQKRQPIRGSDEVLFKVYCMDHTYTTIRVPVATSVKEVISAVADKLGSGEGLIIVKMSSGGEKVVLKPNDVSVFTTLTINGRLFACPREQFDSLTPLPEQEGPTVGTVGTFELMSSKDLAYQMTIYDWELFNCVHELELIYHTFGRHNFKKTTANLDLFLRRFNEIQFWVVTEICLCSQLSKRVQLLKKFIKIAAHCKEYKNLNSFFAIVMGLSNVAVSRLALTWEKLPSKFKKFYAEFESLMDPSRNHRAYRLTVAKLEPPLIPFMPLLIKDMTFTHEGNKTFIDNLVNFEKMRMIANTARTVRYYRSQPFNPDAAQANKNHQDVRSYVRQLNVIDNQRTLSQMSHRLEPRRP

CCCCOC(=O)c1ccccc1C(=O)OCCCC
max response [1]: -8.82% and -0.286%
Potency [2]: inactive
outcome [3]: inactive
max response [4]: -3.09%
max response [5]: -10.9% (inactive)
activity change % (negative = inhibition) [6]: 17.1% (inactive) and -3.92% (inactive)
Potency [7]: inactive
activation [8]: -2.51% (inactive) and -0.006% (inactive)
activation [9]: -1.75% (inactive) and -1.98% (inactive)
Potency [10]: inactive
outcome [11]: inactive
Potency [12]: inactive
activation [13]: -0.984% (inactive) and 1.91% (inactive)
max response [14]: -1.47% (inactive) and -0.868% (inactive)
outcome [15]: inactive
Potency [16]: inactive
max response [17]: -12.7% (inactive) and 12.7% (inactive)
max response [18]: -1.27% (inactive) and -9.6% (inactive)
Potency [19]: inactive
Potency [20]: inactive
Potency [21]: inactive
Potency [22]: inactive
max response [23]: 4.96% (inactive) and 5.3% (inactive)
outcome [24]: inactive

Reference: PubChem BioAssay (NCATS)
